Laboratory results from PubChem BioAssay AID1961 (Sanford-Burnham Center for Chemical Genomics, 2009).
In all, about 290,000 compounds went through this assay and about 140 (0.048%) were called active.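 The calls were made as follows: active = activation above 40% with more than 50 cells counted in the well; inconclusive = wells holding fewer than 50 cells, flagged as toxic or sparse; inactive = the rest.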 What follows is part of a selection rich in actives, with near analogues and random picks from the rest.

What was measured:
[1] = GPR55 agonists via beta-arrestin recruitment, primary screen, imaging, U2OS cells, beta-arrestin-GFP redistribution (AID 1961); conditions: measured here: cytotoxicity, cells analyzed, at 10 µM;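 also: U2OS osteosarcoma cells stably expressing GPR55 and beta-arrestin-GFP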;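 as to activation: plate controls were DMSO negative control for no effect and LPI positive control for full effect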
[2] = target: G-protein coupled receptor 55 (Homo sapiens) (UniProt Q9Y2T6); assay: as above; conditions: at 10 µM, stronger effect = higher value
G-protein coupled receptor 55 (Homo sapiens), sequence (Q9Y2T6 whole entry, looked up): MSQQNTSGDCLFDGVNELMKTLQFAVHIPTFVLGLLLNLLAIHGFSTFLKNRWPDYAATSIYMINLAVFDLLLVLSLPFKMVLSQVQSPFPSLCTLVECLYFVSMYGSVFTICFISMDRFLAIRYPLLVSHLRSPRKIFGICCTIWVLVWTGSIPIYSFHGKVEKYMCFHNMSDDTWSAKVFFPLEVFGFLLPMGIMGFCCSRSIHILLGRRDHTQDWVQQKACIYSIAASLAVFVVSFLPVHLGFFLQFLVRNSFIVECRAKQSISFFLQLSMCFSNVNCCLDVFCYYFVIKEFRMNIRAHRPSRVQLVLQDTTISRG

SMILES	cell count [1] [cells]	activation [2]
FC(F)(F)c1cc(C(F)(F)F)c2ccc(N/N=C/c3cccc(Cl)c3)nc2n1	390	59.1% (active)
Cc1nnnn1/C(=C\c1ccccc1)C(=O)OCC(=O)N1CC2(C)CC1CC(C)(C)C2 (centres undefined)	330	74.3% (active)
CC(C)OCC(O)Cn1c(N2CCCC2)nc2c1c(=O)[nH]c(=O)n2C (centres undefined)	350	-0.2% (inactive)
COc1ccc(Nc2ncc3c(n2)CC(c2ccccc2)CC3=O)cc1 (centres undefined)	306	-0.1% (inactive)
CCCCN(CCCC)CC(O)COc1ccccc1Br (centres undefined)	385	-0.2% (inactive)
CNc1nc(-c2ccc(Cl)cc2)cs1	302	-1% (inactive)
CC(C)(C)NC(=O)CSc1nncn1NCc1c(Cl)cccc1Cl	294	-0.2% (inactive)
CC(C)(C)C1=CC(=O)C(=O)C(C(C)(C)C)=C1	346	138% (active)
CC(NC(=O)Cn1nc(C(F)(F)F)c2c1CCC2)c1ccccc1 (centres undefined)	371	-0.2% (inactive)
O=C(C1=C[C@H](c2ccc(C(F)(F)F)cc2)C[C@H](OCc2ccc(CO)cc2)O1)N1CCOCC1	338	0.1% (inactive)
O=C(NCCN1CCOCC1)c1cc(-c2ccco2)on1	315	-0.1% (inactive)
Cc1ccc2c(C)c(C(=O)N3CCN(Cc4ccc5c(c4)OCO5)CC3)oc2c1C	372	-0.1% (inactive)
O=C(Nc1ccc2c(c1)C(=O)OC2)c1ccc(F)cc1F	353	-0.2% (inactive)
CC1=NNC(=O)/C1=C\c1cn(-c2ccccc2)nc1-c1ccc(Cl)cc1	376	30.2% (inactive)
O=[N+]([O-])c1ccc(/C=C/C2=NN(c3ccccc3)C(c3ccco3)C2)o1 (centres undefined)	231	21.7% (inactive)
CSc1ccccc1OCc1cc(C(=O)N2CCc3sccc3C2)no1	327	-0.2% (inactive)
CCN(CC)S(=O)(=O)c1ccc(N2CCOCC2)c(NCC(=O)Nc2ccc(F)cc2)c1	259	-0.1% (inactive)
Cc1nc2ccc(NC(=O)CCC3CCCC3)cc2s1	329	-0.1% (inactive)
CCCc1nnc2n1N=C(c1ccc(C)cc1)CS2	336	-0.1% (inactive)
CN1/C(=C\C(=S)NC(=O)c2ccccc2Cl)C(C)(C)c2ccccc21	357	-0.2% (inactive)
CCOCCCNc1nc2c(C)cccn2c(=O)c1/C=C1\SC(=S)N(C(C)CC)C1=O (centres undefined)	390	69.7% (active)
CCOC(=O)C(CSCC(=O)c1ccc(Cl)cc1Cl)NC(=O)OC(C)(C)C (centres undefined)	359	-0.1% (inactive)

SMILES	cell count [1] [cells]	activation [2]
O=c1cnnc(SCc2ccc([N+](=O)[O-])cc2)[nH]1	243	0.2% (inactive)
CCOc1ccc(NC(=O)C2CC(=O)N(c3cc(C)cc(C)c3)C2)cc1 (centres undefined)	314	-0.1% (inactive)
Cc1sc2nc(CSc3nc4ccccc4c(=O)n3CCCN3CCOCC3)[nH]c(=O)c2c1C	341	-0.1% (inactive)
Cn1c(SCC(=O)NNC(=O)Nc2ccc(Cl)cc2)nnc1-c1ccccc1	332	-0.1% (inactive)
COc1cccc(NS(=O)(=O)c2ccc3c(c2)NC(=O)C(C)C(=O)N3)c1 (centres undefined)	385	-0.1% (inactive)
Cc1nn(C)c(C)c1CNC(=O)c1cc2n(n1)C(C(F)(F)F)CC(c1cccs1)N2 (centres undefined)	389	0.1% (inactive)
C=CCSc1nnc2n(CCc3ccccc3)c(=O)c3c4c(sc3n12)COC(C)(C)C4	369	-0.1% (inactive)
Cc1nnnn1/C(=C\c1ccccc1)C(=O)OCC(=O)NC(C)(C)C	301	-0.3% (inactive)
Cc1nn2c(N3CCCC3)c3c(nc2c1-c1ccccc1)CCC3	363	0% (inactive)
COc1ccc(CNc2nc(-c3cccnc3)nn2S(C)(=O)=O)cc1	258	1.3% (inactive)
N#Cc1c2n(c(=S)n(-c3ccc(F)cc3)c1=O)CCCCC2	250	-0.3% (inactive)
Cc1ccc(CNC(=O)CCS(=O)(=O)c2ccc3c(c2)NC(=O)CO3)cc1	376	-0.2% (inactive)
CC(=O)N1CC=C2C(C#N)=C(N)C(C#N)(C#N)C(C)C2C1 (centres undefined)	315	-0.2% (inactive)
COc1cc(/C=C/C(=O)Oc2coc(CSc3ncccn3)cc2=O)cc(OC)c1OC	281	-0.2% (inactive)
CC(=O)Nc1cccc(/C(C)=N/NC(=O)c2cccs2)c1	330	-0.4% (inactive)
O=C(O)c1ccc(NC(=O)c2ccc3c(c2)C(=O)N(c2ccccc2)C3=O)cc1	374	-0.1% (inactive)
CC(C)(C)NC(=O)CSc1nc(N)c(NC(=O)c2ccccc2F)c(=O)[nH]1	255	0% (inactive)
O=C(O)c1ccc[nH]c1=S	381	0% (inactive)
O=C(NOC(=O)c1cc(Br)ccc1Cl)c1cccs1	347	-0.1% (inactive)
Cc1ccc(C)c2nc3sc(C(=O)N4CCCc5ccccc54)c(N)c3cc12	369	0.3% (inactive)
COC(=O)c1cc(OC)c(OC)cc1NC(=O)CC1CCCCC1	320	-0.2% (inactive)
Nc1cccnc1Sc1ccc(Cl)cc1	377	0% (inactive)

SMILES	cell count [1] [cells]	activation [2]
CCCOCC(O)COc1ccccc1C(=O)N1CCOCC1 (centres undefined)	317	-0.2% (inactive)
CCOC(=O)c1[nH]c2ccc(C(=O)OC)cc2c1C(=O)OCC	400	-0.3% (inactive)
COc1ccccc1C(=O)NC(=S)/C=C1/N(C)c2ccccc2C1(C)C	278	91% (active)
O=C(Cc1ccccc1)Nc1ccc(NC(=O)c2ccco2)cc1	367	0.2% (inactive)
CCCCCCCCCCOC(=O)Cn1c(COc2cccc(C)c2)[n+](C)c2ccccc21	401	31.3% (inactive)
O=C(CC1CCCCC1)Nc1ccccc1-c1ccccc1	361	-0.4% (inactive)
CNC(=O)CSc1nnc(-c2cccs2)o1	345	0.3% (inactive)
CN(C)c1ccnc(Nc2ccccc2)c1C#N	373	0.3% (inactive)
COc1cc(C2CC(c3ccccc3)=NN2c2ccccc2)ccc1OCC(=O)O (centres undefined)	329	0.9% (inactive)
FC(F)(F)c1cc(C(F)(F)F)c2ccc(N/N=C/c3ccccc3)nc2n1	408	-0.3% (inactive)
COc1cccc(CNC(=O)c2cccc(S(=O)(=O)N3CCN(C)CC3)c2)c1	306	0% (inactive)
Clc1ccc(OCc2cn3ccccc3n2)c2ncccc12	448	-0.1% (inactive)
CC(C)N1CCN(Cc2ccc(C#CC(C)(C)O)s2)CC1CCO (centres undefined)	368	0.3% (inactive)
N#Cc1ccccc1NC(=O)CC1CCCCC1	377	-0.1% (inactive)
CSc1cccc(N/C(=N/S(=O)(=O)c2ccccc2)NN)c1	310	0.6% (inactive)
O=c1oc2ccccc2c(NCc2ccc(Cl)cc2)c1[N+](=O)[O-]	384	-0.3% (inactive)
CCn1nc(C)c(CN2CCC(C(=O)Nc3cccc(-c4cccc(Cl)c4)c3)CC2)c1C	372	0% (inactive)
Cc1cc(=O)[nH]c(SCC(=O)N2CCCCCC2)n1	340	0% (inactive)
COc1cc2c3nnc(-c4ccc(F)cc4)c-3cn(Cc3ccc(F)cc3)c2cc1OC	348	16.9% (inactive)
CCOc1ccc2nc(SCC(=O)N3c4ccccc4Sc4ccccc43)sc2c1	319	16.7% (inactive)
CC(C)CC(=O)Nc1nnc(S(=O)(=O)N(C)Cc2ccco2)s1	342	-0.2% (inactive)
COc1ccccc1Cc1noc(COc2cccc(C)c2C)n1	384	-0.1% (inactive)

SMILES	cell count [1] [cells]	activation [2]
CCCN1C(=O)/C(=C/c2c(NCCCOCC)nc3c(C)cccn3c2=O)SC1=S	462	5.7% (inactive)
COCCNC(=O)C(c1ccc(F)cc1)N(C(=O)CCC(=O)Nc1ccccn1)c1cccc(C)c1 (centres undefined)	316	-0.2% (inactive)
Cc1cccc(N(CC(=O)Nc2c(C)n(C)n(-c3ccccc3)c2=O)S(C)(=O)=O)c1C	361	0% (inactive)
CCOC(=O)N1CCN(c2c(NCCCOC(C)C)c(=O)c2=O)CC1	327	-0.1% (inactive)
c1ccc(-c2cnn3nnnc3n2)cc1	327	0.2% (inactive)
Cc1ccc(NC(=O)CS(=O)CC(=O)NC23CC4CC(CC(C4)C2)C3)cc1 (centres undefined)	322	0% (inactive)
COCc1[nH]c(=S)[nH]c(=O)c1C	339	-0.1% (inactive)
CCOc1ncccc1C(=O)Nc1ccc(-c2ccc3nnc(C)n3n2)cc1	265	-0.2% (inactive)
CC(C)c1ccc(/C=C/C(=O)NC2=NCCS2)cc1	384	0% (inactive)
CCOC(=O)CCS(=O)(=O)c1nc(-c2ccccc2)cc(C(F)(F)F)n1	310	14.3% (inactive)
COc1cc2c3nnc(-c4ccc(F)cc4)c-3cn(Cc3ccccc3F)c2cc1OC	274	76.7% (active)
CCOc1ccc2nc(Cl)sc2c1	247	-0.1% (inactive)
Cc1ccc(C)c(CN2C(=O)c3ccccc3S(=O)(=O)c3ccc(C(=O)N4CCN(C)CC4)cc32)c1	338	-0.2% (inactive)
CCCCc1ccc(C2C(C#N)=C(N)SC(N)=C2C#N)s1	340	0.2% (inactive)
CN(C)c1ccc(/C=N/NC(=O)C2CC2c2ccccc2)cc1 (centres undefined)	339	-0.2% (inactive)
COc1ccc(CNC(=O)CN(C(=O)c2csnn2)c2ccccc2F)cc1	338	-0.1% (inactive)
Cc1cccc2cc3c(N)c(C(=O)N4CCc5ccccc54)sc3nc12	347	44.1% (active)
CCN1CCCC1CNCc1cc(OC)c(OC)c(OC)c1 (centres undefined)	313	-0.1% (inactive)
CCCN1CCC(=O)N([C@H](CSc2ccc(C)cc2)CC(C)C)CC1	328	5.1% (inactive)
COc1ccc(C2CC(c3ccc(F)cc3)=NN2c2ccccc2)cc1OC (centres undefined)	391	-0.1% (inactive)
CCOC(=O)Cn1c(CN2CCN(C(c3ccccc3)c3ccccc3)CC2)nc2c1c(=O)n(C)c(=O)n2C	284	0.3% (inactive)
